In PubChem BioAssay:

What follows are compounds tested against Calmodulin-1 (Homo sapiens) (UniProt P0DP23) (assay: small molecules binding Ca-loaded calmodulin-1 – biochemical, small-molecule microarray, Cy5-labelled CALM1, plus calcium, artefact control for SMM control-protein annotation, profiling panel (AID 1112;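 further: score merges spot fluorescence with signal to noise from triplicate slides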)). Details: Cy5-CALM1 binding fluorescence, higher = more signal.

Row | Structure (SMILES) | composite z-score
1 | CO[C@H]1COC(=O)[C@@H](C)COC(=O)[C@H](Cc2ccccc2)NC(=O)CC=C[C@H]1C | -1.8
2 | C=CCC(OC(C)=O)[C@@H]1[C@@H](N(Cc2cccc3ccccc23)C(=O)c2ccc(C)cc2)c2cc(OCCCO)ccc2N1C(=O)c1ccc(-c2ccccc2)cc1 (stereo partly specified) | -0.065
3 | CC(C)[C@H]1NC(=O)[C@@]23C(=O)N[C@@H](Cc4ccccc4)C2[C@H](C)[C@@]2(C)O[C@H]2C3/C=C/C/C=C\CNC(=O)[C@H](C)NC1=O (stereo partly specified) | -0.751
4 | CO[C@H]1COC(=O)[C@@H](Cc2ccccc2)NC(=O)[C@@H](C)COC(=O)CC=C[C@@H]1C | -2.14
5 | CN1CCC(CCCO)=CC1C1CC1 (stereo unspecified) | -1.36
6 | CC(C)[Si]1(C(C)C)OCc2cc(C3CC3)nc(-c3ccccc3)c21 | -0.183
7 | O=C1c2ccccc2[C@](Cc2ccccc2I)(C(=O)O)[C@H](c2ccc(CO)cc2)N1C1CCCCC1 | 0.487
8 | C[C@@H]1NC(=O)CC=C[C@@H](C)[C@@H]2C=C[C@H](O)[C@@H](COC(=O)[C@H](C)NC(=O)CC=C[C@@H](C)[C@@H]3C=C[C@H](O)[C@@H](COC1=O)O3)O2 | -0.0969
9 | C=CCc1cccc([C@@H]2[C@@H](C)CC[C@H]3C(=O)N4[C@H](c5cccc(CC=C)c5)[C@@H](C)CC[C@H]4C(=O)N23)c1 | -0.831
10 | C=CC[C@@]12N=C(c3ccc(OCCCO)cc3)O[C@@H]1c1ccccc1CN(Cc1ccccc1)C2=O | 0.429
11 | COc1ccc([C@H]2C[C@H]3C(Br)=C[C@]2(OC)C(=O)[C@]32CO2)cc1 | -0.668
12 | C=CCOC(=O)[C@@H]1[C@H]2C(=O)O[C@H](c3ccccc3)[C@H](c3ccccc3)N2[C@H](c2ccc(OCCOC(=O)[C@H]3C[C@H]4C(=O)N5CCC[C@H]5C(=O)N4[C@H]3c3ccc(O)cc3)cc2)[C@@]12C(=O)Nc1ccccc12 | 0.699
13 | CC(=O)NCCCC[C@@H]1NC(=O)[C@@H]2C[C@H](C(=O)NCc3ccc(F)cc3)[C@H](c3cccc(OCCO)c3)N2C1=O | 0.0377
14 | O=C(CS)NCCCCCNC(=O)[C@H]1C[C@H]2C(=O)N3CCC[C@H]3C(=O)N2[C@H]1c1ccc(O)cc1 | 1.22
15 | C=C(COC)/C(=C/C[C@H](OC(C)=O)c1ccc(OCCO)cc1)c1cnc2ccccc2c1 | 0.214
16 | COc1cc([C@@H]2N[C@H](C(=O)O)Cc3c2[nH]c2ccccc32)cc(OC)c1OC | -0.494
17 | C=CC[C@@]1(C(=O)N2CCOCC2)N=C(c2ccc(OCCCO)cc2)O[C@@H]1c1ccccc1 | 0.0806
18 | COCCOC(=O)N1C(=O)[C@@]2(c3cc(C#CC4=CCCCC4)ccc31)[C@H](c1ccc(O)cc1)N1[C@H](c3ccccc3)[C@H](c3ccccc3)OC(=O)[C@H]1[C@@H]2C(=O)N1CCCCCCC1 | 0.716

Row | Structure (SMILES) | composite z-score
19 | COCCOC(=O)N1C(=O)[C@@]2(c3cc(C#CC4=CCCCC4)ccc31)[C@H](C(=O)NC[C@H](O)c1ccccc1)[C@H]1C(=O)O[C@H](c3ccccc3)[C@H](c3ccccc3)N1[C@@H]2c1ccccc1OCCO | 0.635
20 | C=CC[C@]1(C(=O)NCC(O)CO)N=C(c2ccc(OCCCO)cc2)O[C@H]1c1ccccc1 (stereo partly specified) | 1.12
21 | C=CCC(OC(C)=O)[C@@H]1[C@@H](N(Cc2cc3ccccc3o2)C(=O)c2ccc(C)cc2)c2cc(OCCCO)ccc2N1C(=O)c1ccc2ccccc2n1 (stereo partly specified) | 0.574
22 | CC(C)NC(=O)[C@@]1(Cc2ccccc2I)c2ccccc2C(=O)N(C2CCCCC2)[C@H]1c1ccc(CO)cc1 | 0.458
23 | C=C[C@H](OC)[C@@H](OC(=O)Nc1ccc(SC)cc1)c1ccc(OC)c(O)c1 | 0.319
24 | CCc1cccc(NC(=O)O[C@H]2[C@H](OC(=O)Nc3ccccc3)[C@@H](OC(=O)Nc3ccccc3)[C@@H](OC)O[C@@H]2CO)c1 | -0.291
25 | COCCOC(=O)N1C(=O)[C@@]2(c3cc(C#CCC(C(=O)OC)C(=O)OC)ccc31)[C@H](C(=O)N1CCN(c3ncccn3)CC1)[C@H]1C(=O)O[C@H](c3ccccc3)[C@H](c3ccccc3)N1[C@@H]2c1ccc(O)cc1 | 0.601
26 | COc1ccc(-c2cc3c(c(-c4ccccc4)n2)[Si](C(C)C)(C(C)C)O[C@H]3c2ccccc2)cn1 | -0.265
27 | CCC(=O)[C@]12O[C@@]3([C@@H]4C(=O)OCC[C@@H]41)N(Cc1ccccc1)C(C)=C(C(=O)OC)[C@@H](c1ccccc1)N3C2=O | -0.0047
28 | CO[C@@H]1COC(=O)[C@H](C)NC(=O)CC=C[C@@H](C)[C@H](NS(=O)(=O)c2ccc(C)cc2)COC(=O)CC=C[C@@H]1C | -0.239
29 | CC(=O)Nc1ccc([C@H]2[C@H](C)CC[C@H]3C(=O)N4[C@@H](CC[C@@H](C)[C@@H]4c4ccc(NC(C)=O)cc4)C(=O)N32)cc1 | -0.346
30 | C=CCN(C(=O)C1N(c2ccc(CCO)cc2)C(=O)C2C(C(=O)O)C3C=CC21O3)C(C)(C)C (stereo unspecified) | 0.966
31 | CO[C@H]1COC(=O)[C@H](C)NC(=O)CC=C[C@@H](C)[C@H](NS(=O)(=O)c2ccc(C)cc2)COC(=O)[C@@H](OCc2ccccc2)C=C[C@@H]1C | -1.02
32 | COCCCNC(=O)[C@@]1(Sc2ccc(C)cc2)CC(=O)N(Cc2cc(C(F)(F)F)cc(C(F)(F)F)c2)[C@@H]1c1ccc(CO)cc1I | 1.14
33 | CO[C@H]1COC(=O)CC=C[C@H](C)[C@@H](OC)COC(=O)[C@H](Cc2ccccc2)NC(=O)CC=C[C@@H]1C | -3.12
34 | COCCOC(=O)N1C(=O)[C@@]2(c3cc(C#CCCO)ccc31)[C@H](C(=O)N1CCCCCCC1)[C@H]1C(=O)O[C@H](c3ccccc3)[C@H](c3ccccc3)N1[C@@H]2c1ccc(O)cc1 | 0.719
35 | Cc1ccc(N2C(=O)c3ccccc3[C@@H](C(=O)NCc3ccccc3)[C@@H]2c2ccc(CO)cc2)nc1 | -0.313
36 | O=C1C2C=CC(C(O)C(c3ccccc3)c3ccccc3)N(Nc3ccc([N+](=O)[O-])cc3)C2C(=O)N1c1ccccc1 (stereo unspecified) | 0.808
